# PubChem BioAssay (NCI)
# About 79,000 compounds went through this panel and 15% of them were active in at least one assay; those are over-represented in the sample as a whole. A number with no mark means an inactive call. Calls of active or inactive are those of the source. Rule as the data show it: active = growth inhibition above about 70%; inactive = the rest.
# Experiments:
# [1] = NCI Yeast Anticancer Drug Screen. Data for the rad52 strain (AID 147);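 also: 0% = growth of vehicle-treated control cultures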; conditions: S. cerevisiae rad52 mutant growth inhibition, hits give high values
# Summary of the method: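 Growth of repair-deficient yeast cells was compared between compound-treated and vehicle-treated cultures to give percent inhibition.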
# [2] = NCI Yeast Anticancer Drug Screen. Data for the wt1 strain (AID 149);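 also: 0% = growth of vehicle-treated wt1 cultures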; conditions: S. cerevisiae wt1 strain (SPY 50644) growth inhibition, hits give high values
# Summary of the method: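 Each compound is tested on wt1 yeast and the loss of growth versus vehicle gives the inhibition value.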
# [3] = NCI Yeast Anticancer Drug Screen. Data for the rad50EPP+ strain (AID 151);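 also: 0% = growth of vehicle-treated control cultures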; conditions: S. cerevisiae rad50 mutant strain, hits give high values
# Summary of the method: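 Measured: growth inhibition of rad50EPP+ yeast. Reference: vehicle-treated controls. Screen uses strains with defined genetic alterations in DNA damage repair or cell cycle control.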
# [4] = NCI Yeast Anticancer Drug Screen. Data for the mgt1 strain (AID 153); conditions: S. cerevisiae mgt1 mutant growth inhibition, hits give high values
# Summary of the method: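 Compounds were applied to mgt1 mutant yeast, and growth was then compared against vehicle-treated control cultures to give percent inhibition.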
# [5] = NCI Yeast Anticancer Drug Screen. Data for the rad50 strain (AID 155);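 also: 0% = growth of vehicle-only cultures of the same strain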; conditions: S. cerevisiae rad50 strain growth inhibition, hits give high values
# Summary of the method: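 Vehicle-treated cultures provide the reference for the growth inhibition reported for compound-exposed, repair-deficient yeast.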
# [6] = NCI Yeast Anticancer Drug Screen. Data for the mec2-1 strain (AID 157); conditions: S. cerevisiae mec2-1 strain, hits give high values
# Summary of the method: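 Compounds were applied to mec2-1 yeast cells. Their growth was then compared with that of vehicle-treated cultures to give growth inhibition.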
# [7] = NCI Yeast Anticancer Drug Screen. Data for the rad14 strain (AID 159);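 also: 0% = growth of vehicle-treated control cultures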; conditions: S. cerevisiae rad14 strain growth inhibition, hits give high values
# Summary of the method: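 Inhibition of growth is reported for a repair-deficient yeast mutant following compound treatment, calculated relative to cultures that received vehicle.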
# [8] = NCI Yeast Anticancer Drug Screen. Data for the sgs1 mgt1 strain (AID 161);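 also: 0% = growth of cultures given vehicle only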; conditions: S. cerevisiae sgs1 mgt1 strain, hits give high values
# Summary of the method: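 This yeast growth screen uses a strain with defined DNA-repair lesions; compound-treated growth is compared with vehicle-treated growth.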
# [9] = NCI Yeast Anticancer Drug Screen. Data for the CLN2oe strain (AID 163);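 also: 0% = growth of vehicle-only control cultures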; conditions: S. cerevisiae CLN2oe strain, hits give high values
# Summary of the method: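 Cells of an engineered yeast line with disturbed cell-cycle regulation are treated with compound. Inhibition of growth is then calculated relative to the vehicle-treated reference.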
# [10] = NCI Yeast Anticancer Drug Screen. Data for the cln2 rad14 strain (AID 165);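 also: 0% = growth equal to vehicle treated cultures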; conditions: S. cerevisiae cln2 rad14 strain, hits give high values
# Summary of the method: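 Strain: cln2 rad14 yeast, altered in cell cycle control and DNA damage repair. Read-out: growth inhibition vs vehicle.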
# [11] = NCI Yeast Anticancer Drug Screen. Data for the bub3 strain (AID 167); conditions: S. cerevisiae bub3 mutant strain, hits give high values
# Summary of the method: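 Mutant yeast screening strain plus compound; vehicle-treated cultures serve as the 0% inhibition reference.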
# [12] = NCI Yeast Anticancer Drug Screen. Data for the wt2 strain (AID 169); conditions: S. cerevisiae wt2 strain growth inhibition, hits give high values
# Summary of the method: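 Growth of compound-treated yeast is measured and expressed as inhibition relative to vehicle-only controls.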
# [13] = NCI Yeast Anticancer Drug Screen. Data for the mlh1 strain (AID 171);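 also: 0% = growth of vehicle-treated control cultures of the same strain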; conditions: S. cerevisiae mlh1 strain growth inhibition, hits give high values
# Summary of the method: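 Test agents were incubated with yeast bearing a defined DNA damage repair or cell cycle control alteration; values are growth inhibition normalised to vehicle-treated cultures.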
# [14] = NCI Yeast Anticancer Drug Screen. Data for the sgs1 strain (AID 173);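 also: 0% = growth of vehicle-only control cultures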; conditions: S. cerevisiae sgs1 mutant, hits give high values
# Summary of the method: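 Strain with an altered DNA repair or cell cycle pathway exposed to compound. Growth then measured. Value = inhibition versus vehicle control.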
# [15] = NCI Yeast Anticancer Drug Screen. Data for the rad18 strain (AID 177); conditions: S. cerevisiae rad18 mutant growth inhibition, hits give high values
# Summary of the method: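 DNA-repair-defective yeast; compound treatment; growth inhibition scored against vehicle.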
# [16] = at 5.0 µM (retest, dose inferred, filed as 0.5)
# [17] = at 50.0 µM (retest, dose inferred, filed as 5.0)
compound,measurement,setting,value
O=[N+]([O-])c1cc(S(=O)(=O)Nc2ccccc2)ccc1Nc1ccccc1,growth inhibition,[1]; at 1.2 µM,0%
same,growth inhibition,[1]; at 3.7 µM,13%
same,growth inhibition,[1]; at 11.0 µM,95% (active)
same,growth inhibition,[1]; at 33.0 µM,91% (active)
same,growth inhibition,[1]; at 100.0 µM,76% (active)
same,growth inhibition,[2]; at 1.2 µM,-16%
same,growth inhibition,[2]; at 3.7 µM,-19%
same,growth inhibition,[2]; at 11.0 µM,94% (active)
same,growth inhibition,[2]; at 33.0 µM,91% (active)
same,growth inhibition,[2]; at 100.0 µM,81% (active)
same,growth inhibition,[3]; at 1.2 µM,2%
same,growth inhibition,[3]; at 3.7 µM,2%
same,growth inhibition,[3]; at 11.0 µM,23%
same,growth inhibition,[3]; at 33.0 µM,19%
same,growth inhibition,[3]; at 100.0 µM,3%
same,growth inhibition,[4]; at 1.2 µM,-18%
same,growth inhibition,[4]; at 3.7 µM,11%
same,growth inhibition,[4]; at 11.0 µM,89% (active)
same,growth inhibition,[4]; at 33.0 µM,92% (active)
same,growth inhibition,[4]; at 100.0 µM,82% (active)
same,growth inhibition,[5]; at 1.2 µM,11%
same,growth inhibition,[5]; at 3.7 µM,28%
same,growth inhibition,[5]; [16],51%
same,growth inhibition,[5]; at 11.0 µM,93% (active)
same,growth inhibition,[5]; at 33.0 µM,89% (active)
same,growth inhibition,[5]; [17],94% (active)
same,growth inhibition,[5]; at 50.0 µM,80% (active)
same,growth inhibition,[5]; at 100.0 µM,75% (active)
same,growth inhibition,[6]; at 1.2 µM,18%
same,growth inhibition,[6]; at 3.7 µM,19%
same,growth inhibition,[6]; [16],39%
same,growth inhibition,[6]; at 11.0 µM,93% (active)
same,growth inhibition,[6]; at 33.0 µM,89% (active)
same,growth inhibition,[6]; [17],96% (active)
same,growth inhibition,[6]; at 50.0 µM,81.2% (active)
same,growth inhibition,[6]; at 100.0 µM,78% (active)
same,growth inhibition,[7]; at 1.2 µM,-26%
same,growth inhibition,[7]; at 3.7 µM,-29%
same,growth inhibition,[7]; at 11.0 µM,89% (active)
same,growth inhibition,[7]; at 33.0 µM,89% (active)
same,growth inhibition,[7]; at 100.0 µM,77% (active)
same,growth inhibition,[8]; [16],2%
same,growth inhibition,[8]; [17],91% (active)
same,growth inhibition,[8]; at 50.0 µM,85.5% (active)
same,growth inhibition,[9]; at 1.2 µM,14%
same,growth inhibition,[9]; at 3.7 µM,-1%
same,growth inhibition,[9]; at 11.0 µM,94% (active)
same,growth inhibition,[9]; at 33.0 µM,89% (active)
same,growth inhibition,[9]; at 100.0 µM,76% (active)
same,growth inhibition,[10]; [16],68%
same,growth inhibition,[10]; [17],91% (active)
same,growth inhibition,[10]; at 50.0 µM,80.2% (active)
same,growth inhibition,[11]; at 1.2 µM,15%
same,growth inhibition,[11]; at 3.7 µM,40%
same,growth inhibition,[11]; [16],-7%
same,growth inhibition,[11]; at 11.0 µM,94% (active)
same,growth inhibition,[11]; at 33.0 µM,91% (active)
same,growth inhibition,[11]; [17],86% (active)
same,growth inhibition,[11]; at 50.0 µM,76.2% (active)
same,growth inhibition,[11]; at 100.0 µM,76% (active)
same,growth inhibition,[12]; at 1.2 µM,-28%
same,growth inhibition,[12]; at 3.7 µM,-18%
same,growth inhibition,[12]; at 11.0 µM,92% (active)
same,growth inhibition,[12]; at 33.0 µM,92% (active)
same,growth inhibition,[12]; at 100.0 µM,83% (active)
same,growth inhibition,[13]; at 1.2 µM,-26%
same,growth inhibition,[13]; at 3.7 µM,-15%
same,growth inhibition,[13]; at 11.0 µM,90% (active)
same,growth inhibition,[13]; at 33.0 µM,91% (active)
same,growth inhibition,[13]; at 100.0 µM,79% (active)
same,growth inhibition,[14]; at 1.2 µM,0%
same,growth inhibition,[14]; at 3.7 µM,-8%
same,growth inhibition,[14]; at 11.0 µM,91% (active)
same,growth inhibition,[14]; at 33.0 µM,91% (active)
same,growth inhibition,[14]; at 100.0 µM,83% (active)
same,growth inhibition,[15]; at 1.2 µM,-3%
same,growth inhibition,[15]; at 3.7 µM,18%
same,growth inhibition,[15]; at 11.0 µM,95% (active)
same,growth inhibition,[15]; at 33.0 µM,91% (active)
same,growth inhibition,[15]; at 100.0 µM,79% (active)
Cc1cc2cc3cc(C)c(N)cc3nc2cc1N,growth inhibition,[1]; at 1.2 µM,-6%
same,growth inhibition,[1]; at 3.7 µM,-1%
same,growth inhibition,[1]; at 11.0 µM,-7%
same,growth inhibition,[1]; at 33.0 µM,77% (active)
same,growth inhibition,[1]; at 100.0 µM,96% (active)
same,growth inhibition,[2]; at 1.2 µM,-18%
same,growth inhibition,[2]; at 3.7 µM,-8%
same,growth inhibition,[2]; at 11.0 µM,-6%
same,growth inhibition,[2]; at 33.0 µM,56%
same,growth inhibition,[2]; at 100.0 µM,89% (active)
same,growth inhibition,[3]; at 1.2 µM,-10%
same,growth inhibition,[3]; at 3.7 µM,20%
same,growth inhibition,[3]; at 11.0 µM,37%
same,growth inhibition,[3]; at 33.0 µM,71% (active)
same,growth inhibition,[3]; at 100.0 µM,84% (active)
same,growth inhibition,[4]; at 1.2 µM,-61%
same,growth inhibition,[4]; at 3.7 µM,-60%
same,growth inhibition,[4]; at 11.0 µM,-28%
same,growth inhibition,[4]; at 33.0 µM,68%
same,growth inhibition,[4]; at 100.0 µM,94% (active)
same,growth inhibition,[5]; at 1.2 µM,-9%
same,growth inhibition,[5]; at 3.7 µM,-18%
same,growth inhibition,[5]; [16],94% (active)
same,growth inhibition,[5]; at 11.0 µM,27%
same,growth inhibition,[5]; at 33.0 µM,86% (active)
same,growth inhibition,[5]; [17],99% (active)
same,growth inhibition,[5]; at 50.0 µM,81.8% (active)
same,growth inhibition,[5]; at 100.0 µM,96% (active)
same,growth inhibition,[6]; at 1.2 µM,-18%
same,growth inhibition,[6]; at 3.7 µM,-5%
same,growth inhibition,[6]; [16],78% (active)
same,growth inhibition,[6]; at 11.0 µM,13%
same,growth inhibition,[6]; at 33.0 µM,82% (active)
same,growth inhibition,[6]; [17],98% (active)
same,growth inhibition,[6]; at 50.0 µM,75.5% (active)
same,growth inhibition,[6]; at 100.0 µM,97% (active)
same,growth inhibition,[7]; at 1.2 µM,-7%
same,growth inhibition,[7]; at 3.7 µM,-23%
same,growth inhibition,[7]; at 11.0 µM,5%
same,growth inhibition,[7]; at 33.0 µM,70% (active)
same,growth inhibition,[7]; at 100.0 µM,92% (active)
same,growth inhibition,[8]; [16],16%
same,growth inhibition,[8]; [17],98% (active)
same,growth inhibition,[8]; at 50.0 µM,85.2% (active)
same,growth inhibition,[9]; at 1.2 µM,-1%
same,growth inhibition,[9]; at 3.7 µM,8%
same,growth inhibition,[9]; at 11.0 µM,17%
same,growth inhibition,[9]; at 33.0 µM,46%
same,growth inhibition,[9]; at 100.0 µM,83% (active)
same,growth inhibition,[10]; [16],34%
same,growth inhibition,[10]; [17],98% (active)
same,growth inhibition,[10]; at 50.0 µM,46.8%
same,growth inhibition,[11]; at 1.2 µM,-20%
same,growth inhibition,[11]; at 3.7 µM,-5%
same,growth inhibition,[11]; [16],23%
same,growth inhibition,[11]; at 11.0 µM,8%
same,growth inhibition,[11]; at 33.0 µM,69%
same,growth inhibition,[11]; [17],96% (active)
same,growth inhibition,[11]; at 50.0 µM,77.8% (active)
same,growth inhibition,[11]; at 100.0 µM,92% (active)
same,growth inhibition,[12]; at 1.2 µM,-7%
same,growth inhibition,[12]; at 3.7 µM,-12%
same,growth inhibition,[12]; at 11.0 µM,2%
same,growth inhibition,[12]; at 33.0 µM,56%
same,growth inhibition,[12]; at 100.0 µM,94% (active)
same,growth inhibition,[13]; at 1.2 µM,-10%
same,growth inhibition,[13]; at 3.7 µM,3%
same,growth inhibition,[13]; at 11.0 µM,24%
same,growth inhibition,[13]; at 33.0 µM,79% (active)
same,growth inhibition,[13]; at 100.0 µM,95% (active)
same,growth inhibition,[14]; at 1.2 µM,-43%
same,growth inhibition,[14]; at 3.7 µM,-21%
same,growth inhibition,[14]; at 11.0 µM,0%
same,growth inhibition,[14]; at 33.0 µM,66%
same,growth inhibition,[14]; at 100.0 µM,91% (active)
same,growth inhibition,[15]; at 1.2 µM,-37%
same,growth inhibition,[15]; at 3.7 µM,-25%
same,growth inhibition,[15]; at 11.0 µM,-11%
same,growth inhibition,[15]; at 33.0 µM,67%
same,growth inhibition,[15]; at 100.0 µM,92% (active)
